Source: PubChem BioAssay
Only some compounds are listed: those with a hit (about 3.5% of all), similar ones and a draw of the others.
Rv3671c protease: Rv3671c serine protease inhibitors, primary screen, biochemical, fluorescence polarization, M. tuberculosis H37Rv; hit rate 0.048% among 320,000; inhibition, % at 5.96 µM; in the data active = inhibition above about 38%;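 also: extracellular domain of Rv3671c used as enzyme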
UGM FP inh: M. tuberculosis UGM enzyme inhibitors, primary screen, biochemical, fluorescence polarization, single point; UDP-galactopyranose mutase (Mycobacterium tuberculosis (strain ATCC 25618 / H37Rv)), …; purified UGM, fluorescence polarization probe displacement; inhibition, % at 10 µM; hit rate 0.06% among 320,000; AID 504406, 2011; in the data active = inhibition above about 10%, passing the limit was not always enough
GDH-TPI inh: GDH-TPI coupling enzyme inhibitors, primary screen, artefact control for M. tuberculosis FBA inhibitor project, biochemical, absorbance, full deck. GDH-TPI coupled enzyme counterscreen, NADH absorbance. inhibition, % at 4.8 µM. hit rate 1.2% among 360,000. AID 588335, 2011; in the data active = inhibition above about 30%
Mtb FBA inh: Mtb FBA enzyme inhibitors, primary screen, biochemical, fluorescence, strain H37Rv; Fructose-bisphosphate aldolase (Mycobacterium tuberculosis (strain ATCC 25618 / H37Rv)), …; purified M. tuberculosis FBA, fluorescence read-out; inhibition, % at 1 µM; hit rate 2.3% among 360,000; AID 588726, 2011; in the data active = inhibition above about 27%
Target sequence (P9WQA3 whole entry, looked up): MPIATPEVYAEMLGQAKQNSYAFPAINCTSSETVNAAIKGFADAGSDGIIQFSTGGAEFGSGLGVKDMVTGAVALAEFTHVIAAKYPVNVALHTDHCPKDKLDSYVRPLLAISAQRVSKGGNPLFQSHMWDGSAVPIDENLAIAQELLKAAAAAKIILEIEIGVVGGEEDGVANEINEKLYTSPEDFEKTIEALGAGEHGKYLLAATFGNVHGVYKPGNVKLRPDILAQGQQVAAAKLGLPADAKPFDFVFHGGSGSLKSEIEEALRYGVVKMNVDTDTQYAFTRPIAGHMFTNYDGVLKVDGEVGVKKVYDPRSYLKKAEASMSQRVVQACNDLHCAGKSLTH
A number is an active result; . = inactive; / = not tested or not shown; + = active, no number.

SMILES	Rv3671c protease	UGM FP inh	GDH-TPI inh	Mtb FBA inh
COc1cc(/C=C/C(=O)OCC(=O)NC2CCCCCCC2)ccc1O	.	.	33	.
COCCCNC(=O)c1c(N)n(/N=C/c2cccnc2)c2nc3ccccc3nc12	.	.	.	.
COc1cccc(/C=C/C(=O)OCC(=O)NC2CCCC2)c1	/	/	.	.
O=C(Cc1cscn1)c1ccc(O)cc1O	.	.	38	.
COc1cc(/C=N/NC(=O)c2cc(C)oc2C)ccc1O	.	.	.	.
CS(=O)(=O)Nc1nc2n(n1)C(c1ccccc1)C=C(c1ccc(Br)cc1)N2 (centres undefined)	.	.	.	33.8
CC(O)(c1cccnc1)c1nc(-c2ccc(F)c(Cl)c2)cs1 (centres undefined)	/	/	.	.
Cc1c(OCC(=O)NCc2ccccn2)ccc2c3c(c(=O)oc12)CCCC3	.	.	.	.
N#Cc1nc(-c2cccs2)oc1NCc1ccc2c(c1)OCO2	.	.	.	112.3
CCC(C)Sc1ccc(-c2nc3ccc(C)cn3c2NCc2ccccc2)cc1OC (centres undefined)	.	.	42	116
COc1c(C=O)c2c(c(OC)c1OC)-c1ccc(OC)c(=O)cc1C(NC(C)=O)CC2 (centres undefined)	/	/	31.9	.
O=S(=O)(c1ccc(NC(=S)N/N=C/c2cccc(Oc3ccccc3)c2)cc1)N1CCOCC1	.	.	.	.
Cc1ccc(C(=O)NN=Cc2ccc3c(c2)OCO3)cc1	/	/	34.9	.
Cc1ccc(-c2ccc(/C=C(\C#N)C(=O)Nc3cc(C)nn3-c3ccccc3)o2)cc1	.	48	/	/
CCN(CC)c1ccc(/C=N/NC(=O)CNC(=O)C2COc3ccccc3O2)c(O)c1 (centres undefined)	.	.	33	.
Oc1c(Br)cc(/C=N/n2c(-c3ccccc3)n[nH]c2=S)c(O)c1Br	/	.	36	.
CC(NC(=O)C(NS(=O)(=O)c1cccs1)C(C)C)c1ccc(S(N)(=O)=O)cc1 (centres undefined)	.	.	.	.
Cn1nnnc1SCC(=O)Nc1ccc(Oc2ccccc2)cc1	.	.	.	.
COc1ccc(CNCc2c(O)c(Cl)cc3c(C)c(C)c(=O)oc23)c(OC)c1	.	.	.	+
COc1cc(C(=O)c2c(C)c(CCC#N)n3ccccc23)cc(OC)c1OC	.	.	.	.
COc1cc(C(C)=O)ccc1OCC(=O)OCCCOC(=O)COc1ccc(C(C)=O)cc1OC	.	.	.	.
CCN(CC)c1ccc(/C=N/NS(=O)(=O)c2cccc([N+](=O)[O-])c2)cc1	.	.	.	.
COc1cc(/C=C2\SC(=O)N(CC(=O)Nc3ccc(C)cc3)C2=O)cc(Cl)c1OCC(=O)O	.	.	33.3	.
COc1cc(Cn2c3ccc(NC(=O)NCc4ccc(F)cc4)cc3c(=O)n2C)ccc1F	/	/	.	145.7
O=C(NCc1ccco1)/C(=C\c1ccccc1)NC(=O)c1ccccc1	.	.	.	.
SMILES	Rv3671c protease	UGM FP inh	GDH-TPI inh	Mtb FBA inh
Cc1ccc2c(c1)-c1nc3ccccc3cc1C2=NC1CCCCC1	.	.	.	.
O=C(CCc1c[nH]c2ccccc12)N/N=C/c1ccc2c(c1)OCO2	.	.	37.8	.
CC(C)CCNC(=O)c1cc2c(s1)-c1ccccc1S(=O)(=O)C2	.	.	31.6	.
COC(=O)COc1c(/C=C\c2nc(O)c([N+](=O)[O-])c(=O)[nH]2)cccc1OC	.	.	32.2	.
COc1cc2oc3cc(C)oc(=O)c3c2cc1OC	.	.	.	142.4
CSc1nc2nccc(/C=C\c3ccccc3)n2n1	.	.	31.1	.
O=C(CCN1C(=O)S/C(=C/c2ccccc2)C1=O)Nc1ccc(O)c(C(=O)O)c1	.	.	41.7	.
Cc1ccc(S(=O)(=O)NCc2ccccc2)cc1C(=O)N1CCN(S(=O)(=O)c2ccccc2)CC1	/	/	.	.
Cc1nc(=S)c2ccccc2[nH]1	.	.	31	.
CNc1ccc(/C=C\CCCO)cn1	/	/	.	114.9
CN(CC(=O)Nc1cccc(F)c1)C(=O)Cn1cnc2c1c(=O)n(C)c(=O)n2C	.	.	.	.
O=C(N/N=C/c1ccc(N2CCOCC2)cc1)c1ccc(NS(=O)(=O)c2cccs2)cc1	.	.	35	.
Oc1[nH]c2ccccc2c1N=NC(=S)NCC1CCCO1 (centres undefined)	.	.	.	.
O=C(c1cn(-c2ccccc2)nc1-c1cccnc1)N1CCN(S(=O)(=O)c2ccc(Cl)cc2)CC1	/	/	.	.
C=C(C)Cn1c2ccc(NC(=O)NCCc3ccccc3)cc2c(=O)n1C	/	/	.	170.0
Cc1ccccc1C(=O)Nc1cccc(C(=O)N/N=C/c2ccc3c(c2)OCO3)c1	.	.	32.4	.
Cc1nn(-c2ccccc2)c2c1C(O)CC(C)(C)C2 (centres undefined)	.	.	.	.
O=C1NC(=Nc2ccccc2)S/C1=C/c1cccnc1	.	.	.	.
COc1cc(/C=N/N=C(\N)c2nonc2N)ccc1O	.	.	.	.
C(=N\N1CCOCC1)/c1cn(-c2ccccc2)nc1-c1ccccc1	.	.	.	.
CC(C)Cn1c(N)c(C(=O)COC(=O)c2ccncc2)c(=O)n(C)c1=O	.	.	.	.
C/C(=N\OCC(=O)OC(C)C(=O)Nc1ccc(C)c(S(=O)(=O)N2CCOCC2)c1)c1ccc2c(c1)OCO2 (centres undefined)	/	/	.	.
COc1cccc2c1cc1c(=O)n(CC(=O)NCCCN3CCCCC3)nc(C)n12	.	.	.	115.8
O=c1c(O[C@@H]2O[C@H](CO)[C@@H](O)[C@H](O)[C@H]2O)c(-c2ccc(O)cc2)oc2cc(O)cc(O)c12	.	.	37	.
O=C1CCCC2=C1C1(CCCC1)N=C(Nc1nc3cc(-c4ccccc4)ccc3o1)N2	/	/	.	.
SMILES	Rv3671c protease	UGM FP inh	GDH-TPI inh	Mtb FBA inh
CCOC(CCNC(=O)CCC(=O)Nc1ccc2nc(N3CCN(C)CC3)cc(C)c2c1)OCC	.	.	.	.
NS(=O)(=O)c1ccc(-c2ccc(/C=C3\NC(=S)NC3=O)o2)cc1	.	.	.	.
O=[N+]([O-])c1cnc(Nc2ccccc2)nc1Nc1ccccc1	.	.	.	.
CCOC(=O)C1CCN(S(=O)(=O)c2cccc(-c3cn4cccnc4n3)c2)CC1	.	.	.	+
O=C(/C=C/c1ccccc1O)c1ccco1	.	.	33.1	.
COc1ccc(C(C)(C)NC(=O)C2CCC(=O)N(C3CCCC3)C2)cc1OC (centres undefined)	.	.	.	.
O=C1C=C(NCc2ccc3c(c2)OCO3)CC(c2ccccc2)C1 (centres undefined)	.	.	/	/
CCOC(=O)C1CCCN(C(=O)c2cc(S(=O)(=O)N3CCCCC3)c[nH]2)C1 (centres undefined)	.	.	.	.
CC1C(=O)NN=C1C(=O)N/N=C\c1ccc(O)cc1O (centres undefined)	.	.	62	.
COc1ccc(C2Nc3ccccc3NC3=C2C(=O)CC(C)(C)C3)c(OC)c1OC (centres undefined)	.	.	.	.
Cc1ccc(/C=C(\C#N)C(=O)Nc2c(C)cccc2C)s1	.	.	45	.
COc1ccc(CCC(=O)NCc2cccc(C(F)(F)F)c2)cc1	.	.	.	.
COc1ccccc1CNC(=O)COC(=O)C1CCN(S(=O)(=O)c2ccc(C)c(C)c2)CC1	.	.	.	.
